Measurements: PubChem BioAssay (NCI)
Compounds without any hit were thinned out: in the full panel of roughly 79,000, 15% have a hit. The source made the active and inactive calls. No stated cut-off is given here; in the data, active means growth inhibition above about 70%; inactive means the rest.

What was measured:
[1] = NCI Yeast Anticancer Drug Screen. Data for the rad52 strain (AID 147);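 further: 0% = growth of vehicle-treated control cultures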; details: S. cerevisiae rad52 mutant growth inhibition, stronger effect = higher value
Procedure, shortened: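 The repair-mutant yeast strain was incubated with compounds, then growth was read and inhibition derived relative to vehicle.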

[2] = NCI Yeast Anticancer Drug Screen. Data for the wt1 strain (AID 149);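 further: 0% = growth of vehicle-treated wt1 cultures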; details: S. cerevisiae wt1 strain (SPY 50644) growth inhibition, stronger effect = higher value
Procedure, shortened: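 Each compound is tested on wt1 yeast and the loss of growth versus vehicle gives the inhibition value.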

[3] = NCI Yeast Anticancer Drug Screen. Data for the rad50EPP+ strain (AID 151);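 further: 0% = growth of vehicle-treated control cultures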; details: S. cerevisiae rad50 mutant strain, stronger effect = higher value
Procedure, shortened: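 Vehicle-normalised growth inhibition; rad50EPP+ yeast strain, altered in DNA damage repair, compound-treated.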

[4] = NCI Yeast Anticancer Drug Screen. Data for the mgt1 strain (AID 153); details: S. cerevisiae mgt1 mutant growth inhibition, stronger effect = higher value
Procedure, shortened: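 Vehicle-normalized growth inhibition is determined in mgt1 yeast, a strain selected for a defined alteration in DNA repair or cell cycle control.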

[5] = NCI Yeast Anticancer Drug Screen. Data for the rad50 strain (AID 155);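 further: 0% = growth of vehicle-only cultures of the same strain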; details: S. cerevisiae rad50 strain growth inhibition, stronger effect = higher value
Procedure, shortened: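 Vehicle-treated cultures provide the reference for the growth inhibition reported for compound-exposed, repair-deficient yeast.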

[6] = NCI Yeast Anticancer Drug Screen. Data for the mec2-1 strain (AID 157); details: S. cerevisiae mec2-1 strain, stronger effect = higher value
Procedure, shortened: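 Mutant yeast (mec2-1) grown with compound; growth inhibition relative to vehicle control reported.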

[7] = NCI Yeast Anticancer Drug Screen. Data for the rad14 strain (AID 159);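 further: 0% = growth of vehicle-treated control cultures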; details: S. cerevisiae rad14 strain growth inhibition, stronger effect = higher value
Procedure, shortened: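 Inhibition of growth is reported for a repair-deficient yeast mutant following compound treatment, calculated relative to cultures that received vehicle.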

[8] = NCI Yeast Anticancer Drug Screen. Data for the sgs1 mgt1 strain (AID 161);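 further: 0% = growth of cultures given vehicle only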; details: S. cerevisiae sgs1 mgt1 strain, stronger effect = higher value
Procedure, shortened: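 Yeast cells carrying a defined DNA-repair defect were exposed to test compounds. Growth inhibition was measured relative to vehicle-treated controls.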

[9] = NCI Yeast Anticancer Drug Screen. Data for the CLN2oe strain (AID 163);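 further: 0% = growth of vehicle-only control cultures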; details: S. cerevisiae CLN2oe strain, stronger effect = higher value
Procedure, shortened: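 Compounds are applied to yeast harbouring a defined cell-cycle control change; reduced growth compared with vehicle-treated controls gives the value.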

[10] = NCI Yeast Anticancer Drug Screen. Data for the cln2 rad14 strain (AID 165);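 further: 0% = growth equal to vehicle treated cultures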; details: S. cerevisiae cln2 rad14 strain, stronger effect = higher value
Procedure, shortened: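 Readout is yeast growth inhibition versus vehicle-treated controls, using a strain with cln2 and rad14 alterations exposed to compound.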

[11] = NCI Yeast Anticancer Drug Screen. Data for the bub3 strain (AID 167); details: S. cerevisiae bub3 mutant strain, stronger effect = higher value
Procedure, shortened: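 Mutant yeast screening strain plus compound; vehicle-treated cultures serve as the 0% inhibition reference.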

[12] = NCI Yeast Anticancer Drug Screen. Data for the wt2 strain (AID 169); details: S. cerevisiae wt2 strain growth inhibition, stronger effect = higher value
Procedure, shortened: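 Against vehicle-treated controls, the growth of yeast exposed to each compound was compared, and the inhibition was recorded.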

[13] = NCI Yeast Anticancer Drug Screen. Data for the mlh1 strain (AID 171);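 further: 0% = growth of vehicle-treated control cultures of the same strain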; details: S. cerevisiae mlh1 strain growth inhibition, stronger effect = higher value
Procedure, shortened: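 Measured: yeast growth. Reference: vehicle-treated controls. Organism: strain with a defined alteration affecting DNA damage repair or cell cycle control, treated with compound.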

[14] = NCI Yeast Anticancer Drug Screen. Data for the sgs1 strain (AID 173);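 further: 0% = growth of vehicle-only control cultures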; details: S. cerevisiae sgs1 mutant, stronger effect = higher value
Procedure, shortened: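 Each compound was added to cultures of the altered yeast strain. Growth was recorded, and inhibition was derived by comparison with vehicle controls.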

[15] = NCI Yeast Anticancer Drug Screen. Data for the mlh1 rad18 strain (AID 175); details: S. cerevisiae mlh1 rad18 strain growth inhibition, stronger effect = higher value
Procedure, shortened: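 Genetically defined yeast (DNA repair-deficient) exposed to compounds; growth inhibition determined relative to vehicle.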

[16] = NCI Yeast Anticancer Drug Screen. Data for the rad18 strain (AID 177); details: S. cerevisiae rad18 mutant growth inhibition, stronger effect = higher value
Procedure, shortened: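 Vehicle-treated cultures served as the baseline for scoring compound-induced growth inhibition in DNA-repair-mutant yeast.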

[17] = at 5.0 µM (retest, dose inferred, filed as 0.5)
[18] = at 50.0 µM (retest, dose inferred, filed as 5.0)

Measured: growth inhibition

NC(=O)NN=C(CS)CS
active: [1]; at 100.0 µM 88% | [5]; at 100.0 µM 89% | [7]; at 100.0 µM 97% | [8]; at 50.0 µM 75% | [14]; at 100.0 µM 89% | [15]; at 50.0 µM 84.8%
inactive: [1]; at 1.2 µM -1% | [1]; at 3.7 µM 4% | [1]; at 11.0 µM 19% | [1]; at 33.0 µM 50% | [2]; at 1.2 µM -1% | [2]; at 3.7 µM -2% | [2]; at 11.0 µM -1% | [2]; at 33.0 µM 17% | [2]; at 100.0 µM 33% | [3]; at 1.2 µM -2% | [3]; at 3.7 µM -1% | [3]; at 11.0 µM -5% | [3]; at 33.0 µM 6% | [3]; at 100.0 µM 29% | [4]; at 1.2 µM -1% | [4]; at 3.7 µM 0% | [4]; at 11.0 µM 2% | [4]; at 33.0 µM 12% | [4]; at 100.0 µM 66% | [5]; at 1.2 µM 1% | [5]; at 3.7 µM 30% | [5]; [17] 4% | [5]; at 11.0 µM 31% | [5]; at 33.0 µM 44% | [5]; [18] 57% | [5]; at 50.0 µM 63.8% | [6]; at 1.2 µM 0% | [6]; at 3.7 µM 0% | [6]; [17] 1% | [6]; at 11.0 µM 6% | [6]; at 33.0 µM 24% | [6]; [18] 28% | [6]; at 50.0 µM 48.5% | [6]; at 100.0 µM 60% | [7]; at 1.2 µM -2% | [7]; at 3.7 µM 0% | [7]; at 11.0 µM 6% | [7]; at 33.0 µM 30% | [8]; [17] 2% | [8]; [18] 32% | [9]; at 1.2 µM -9% | [9]; at 3.7 µM -11% | [9]; at 11.0 µM -10% | [9]; at 33.0 µM 0% | [9]; at 100.0 µM 11% | [10]; [17] -22% | [10]; [18] 9% | [10]; at 50.0 µM -11.9% | [11]; at 1.2 µM 0% | [11]; at 3.7 µM -7% | [11]; [17] -3% | [11]; at 11.0 µM 3% | [11]; at 33.0 µM 14% | [11]; [18] 15% | [11]; at 50.0 µM 27.4% | [11]; at 100.0 µM 56% | [12]; at 1.2 µM 0% | [12]; at 3.7 µM 8% | [12]; at 11.0 µM 2% | [12]; at 33.0 µM 10% | [12]; at 100.0 µM 46% | [13]; at 1.2 µM 0% | [13]; at 3.7 µM -1% | [13]; at 11.0 µM 3% | [13]; at 33.0 µM 14% | [13]; at 100.0 µM 60% | [14]; at 1.2 µM 0% | [14]; at 3.7 µM 5% | [14]; at 11.0 µM 18% | [14]; at 33.0 µM 49% | [15]; [17] 5% | [15]; [18] 47%

FC(F)(F)c1nc2nc(Cl)c(Cl)nc2n1CCCN1CCOCC1
inactive: [1]; at 1.2 µM 2% | [1]; at 3.7 µM 11% | [1]; at 11.0 µM 20% | [1]; at 33.0 µM 20% | [1]; at 100.0 µM 32% | [2]; at 1.2 µM 0% | [2]; at 3.7 µM 1% | [2]; at 11.0 µM 7% | [2]; at 33.0 µM 12% | [2]; at 100.0 µM 18% | [3]; at 1.2 µM -1% | [3]; at 3.7 µM 5% | [3]; at 11.0 µM 6% | [3]; at 33.0 µM 2% | [3]; at 100.0 µM 4% | [4]; at 1.2 µM 0% | [4]; at 3.7 µM 5% | [4]; at 11.0 µM 8% | [4]; at 33.0 µM 22% | [4]; at 100.0 µM 34% | [5]; at 1.2 µM 5% | [5]; at 3.7 µM 13% | [5]; [17] 29% | [5]; at 11.0 µM 18% | [5]; at 33.0 µM 22% | [5]; [18] 63% | [5]; at 50.0 µM 67% | [5]; at 100.0 µM 27% | [6]; at 1.2 µM 2% | [6]; at 3.7 µM -15% | [6]; [17] 3% | [6]; at 11.0 µM 12% | [6]; at 33.0 µM 16% | [6]; [18] 15% | [6]; at 50.0 µM 33.1% | [6]; at 100.0 µM 27% | [7]; at 1.2 µM 6% | [7]; at 3.7 µM 11% | [7]; at 11.0 µM 36% | [7]; at 33.0 µM 44% | [7]; at 100.0 µM 53% | [8]; [17] 19% | [8]; at 50.0 µM 45.9% | [9]; at 1.2 µM 2% | [9]; at 3.7 µM 13% | [9]; at 11.0 µM 23% | [9]; at 33.0 µM 45% | [9]; at 100.0 µM 57% | [10]; [17] -16% | [10]; [18] 54% | [10]; at 50.0 µM -1.1% | [11]; at 1.2 µM 0% | [11]; at 3.7 µM 4% | [11]; [17] 9% | [11]; at 11.0 µM 22% | [11]; at 33.0 µM 52% | [11]; [18] 56% | [11]; at 50.0 µM 55.8% | [11]; at 100.0 µM 35% | [12]; at 1.2 µM -1% | [12]; at 3.7 µM 3% | [12]; at 11.0 µM 13% | [12]; at 33.0 µM 20% | [12]; at 100.0 µM 26% | [13]; at 1.2 µM 1% | [13]; at 3.7 µM 6% | [13]; at 11.0 µM 14% | [13]; at 33.0 µM 38% | [13]; at 100.0 µM 35% | [14]; at 1.2 µM 4% | [14]; at 3.7 µM 9% | [14]; at 11.0 µM 30% | [14]; at 33.0 µM 50% | [14]; at 100.0 µM 47% | [15]; [17] 5% | [15]; [18] 57% | [15]; at 50.0 µM 64.7% | [16]; at 1.2 µM -6% | [16]; at 3.7 µM 6% | [16]; at 11.0 µM 31% | [16]; at 33.0 µM 31% | [16]; at 100.0 µM 43%
active: [8]; [18] 72%
